# In ChEMBL document CHEMBL3988442, “University of Dundee, Small-Polar-MMV Screening Library” (2021):
# Out of some 48,000 compounds screened, about 13,000 (27%) showed an effect of 50% or more. The list shows a part of the results.
# Test system: Wolbachia pipientis
# Experiment: Anti-Wolbachia Cell-Based Screen
# Format: functional
# Set-up: scale not given: in the data most compounds retested in dose-response had high values
# Details: 5 µM
row,SMILES,Percent Effect
1,CN(Cc1cc(Br)cn1C)C(=O)Cc1cccc(O)c1,-22.7%
2,CC(NC(=O)c1csnn1)c1ccc(OCC2CC2)c(F)c1 (centres undefined),3.063%
3,COC[C@@]12CCC[C@@H]1CN(C(=O)Cc1ccccn1)C2.O=C(O)C(F)(F)F,87.04%
4,CCOc1ccc(CC(CNC(=O)c2sccc2C)C(N)=O)cc1 (centres undefined),1.626%
5,C[C@@H]1CN(Cc2ccccc2)CCN1C(=O)NCc1nccs1,-1.817%
6,Cn1ccc(C(=O)N2CCC3(CC2)CC(Nc2cnccn2)CO3)n1 (centres undefined),103.2%
7,O=C(NCC1CCCN(Cc2cccc3nonc23)C1)c1ccc[nH]1 (centres undefined),22.2%
8,Cc1cc(C(F)(F)F)nc(CCNC(C)Cn2ccnc2)n1 (centres undefined),111.3%
9,CC(C)c1nc(C2CCCN(Cc3nnc(C4CC4)o3)C2)no1 (centres undefined),-2.987%
10,CCN(Cc1ccncc1)C(=O)c1cc(C)c(C)c(S(N)(=O)=O)c1,3.273%
11,CC(C)n1ccnc1C1CCN(C(=O)c2cc[nH]n2)CC1,7.968%
12,Cc1cnc(N2CC3(CCN(S(=O)(=O)C4CC4)C3)C2)nc1.O=C(O)C(F)(F)F,-3.978%
13,COc1ccc(-c2cn3c(n2)CO[C@@H](CNCc2nccn2C)C3)cc1,1.884%
14,CC(=O)NC1CCN(c2nc(C)nc3c2c(C)nn3C)C1 (centres undefined),-5.882%
15,CN(C)C(=O)CN1CCC2(CCCN(Cc3ccoc3)C2)C1=O (centres undefined),-23.42%
16,CC(=O)Nc1ccsc1C(=O)Nc1cnc2n1CCCC2,1.629%
17,Cc1ccc(-n2nnc(CC(=O)N3CCOCC3)c2C)cc1,-5.261%
18,O=C(CCC1CCCO1)NCCN1CCCCC1 (centres undefined),-10.6%
19,C[C@H](O)CNc1cc(-c2ccncc2)ncn1,115%
20,COc1ccccc1NCC(=O)NCc1scnc1C,-10.76%
21,CSc1ccc(C(=O)N2CC(=O)N(Cc3cccs3)CC(O)C2)cc1 (centres undefined),110.9%
22,CN1CCC[C@H]1c1nc(-c2cncnc2N)no1,-19.35%
23,CCc1ccc(C2c3nc[nH]c3CCN2Cc2nccn2CC)nc1 (centres undefined),105%
24,COc1cc(-c2cccc3c2OC(CN)C3)ccc1O (centres undefined),12.42%
25,O=C1OCCN1CC(=O)N1C[C@H]2CC[C@@H]1CN(C(=O)c1ccccc1)C2,-14.7%
26,COCc1cc(N(C)Cc2cc(C(C)(C)C)n[nH]2)ncn1,-4.66%

row,SMILES,Percent Effect
1,CCCN(CCc1cccc(F)c1)c1ccc2nnnn2n1,9.519%
2,CN(C)S(=O)(=O)CCNc1ncc2c(n1)CCN2c1ccccc1,-5.162%
3,O=C(CCNc1ccc(Cl)cn1)NCc1ccncc1,-15.58%
4,O=C(NCc1csc(Br)c1)c1ccncc1,3.838%
5,CN(Cc1nc(-c2ccccc2)no1)C(=O)CNS(C)(=O)=O,-1.951%
6,CN1CC[C@@H]2[C@@H]1CCN2Cc1ccc2c(c1)OCO2,-14.63%
7,Cc1ccc(NCc2cncc3c2CCN(C(=O)C2CC=CC2)C3)nn1.Cl,36.84%
8,CC(Oc1ccc(C(=O)NCCNS(C)(=O)=O)cn1)c1ccccc1 (centres undefined),12.3%
9,O=C(O)[C@@]12CN(c3cnccn3)C[C@@H]1CN(C1CCOCC1)C2,-13.72%
10,O=C(NCCn1ccnc1)N1CCN(Cc2cccnc2)CC1,109.3%
11,CN(C)S(=O)(=O)N1CCC(Oc2cccnn2)CC1,154.7%
12,COc1ccc(S(=O)(=O)NCCCc2nnc3nc(C)cc(C)n23)cc1,128.4%
13,O=C(c1cnc(-c2cccs2)s1)N1CCCC(n2cccn2)C1 (centres undefined),0.5894%
14,CCN(CC)C(CNC(=O)c1ccc(S(C)(=O)=O)cc1)c1ccco1 (centres undefined),12.65%
15,N#Cc1ccc(N2CCCC3(CCN(c4cncnc4)C3=O)C2)nc1.O=C(O)C(F)(F)F (centres undefined),104%
16,COc1ccc(CC(C)(O)CNC(=O)NCc2cccs2)cc1 (centres undefined),-12.02%
17,Cc1ccc(C(=O)N2CCO[C@H]3[C@H](OCCN(C)C)CC[C@@H]32)cn1,110.3%
18,Cn1cccc1C(=O)N1C[C@@H]2C[C@@H](c3nnc(C4CC4)o3)O[C@@H]2C1,104.3%
19,CC(C)c1nc(O)c2nnn(C[C@@H]3CCCN(Cc4cccs4)C3)c2n1,127%
20,CC(C)[C@@H]1CN(CC(=O)NCc2ccco2)C[C@H]1NS(=O)(=O)N(C)C,-2.04%
21,Cc1nc(-c2cn(CCN)nn2)n(-c2ccc(C(F)(F)F)cc2)n1,-70.01%
22,CC(Oc1ccccc1C(F)(F)F)C(=O)NCC(N)=O (centres undefined),-1.247%
23,Cc1ccc(C(C)N(C)Cc2nc3c(cnn3C)c(=O)[nH]2)cc1 (centres undefined),-5.253%
24,CC(C)(C)C(=O)CN1CCc2ccccc2NCCC1=O,91.03%
25,COc1ccnc(CN(C)C(=O)CSc2nnc(N)s2)c1,0.9714%
26,COCCN1CCO[C@@H]2CN(Cc3ccc(C)s3)C[C@@H]2C1.O=C(O)C(F)(F)F.O=C(O)C(F)(F)F,-5.835%

row,SMILES,Percent Effect
1,COCC1CN(S(=O)(=O)c2ccc(C)cc2)Cc2c1cnn2C.O=C(O)C(F)(F)F (centres undefined),14.09%
2,COCC(Nc1ncnc2sc(C(=O)O)c(C)c12)c1ccnn1C (centres undefined),6.074%
3,Cc1cc(C)n(C2CN(C(=O)CN3C(=O)CSc4ccccc43)C2)n1,2.557%
4,COc1c(C2CCCN2Cc2nnc(C3CC3)o2)c(C)nn1C (centres undefined),-22.17%
5,CC(C)c1cc(CN(C)C(=O)CN2CCCCC2=O)no1,112.2%
6,COCCN(Cc1ccc(F)cc1Cl)C(=O)c1csnn1,2.289%
7,CCNC(=O)CNC(=O)c1ccn(S(=O)(=O)c2ccc(C)cc2)c1,0.9489%
8,Cc1ccn(CC(=O)Nc2cc(-c3ccncc3)[nH]n2)n1,-0.1185%
9,COc1ccc(N2CCN(C(=O)OC(C)(C)C)C(C(=O)O)C2)cc1 (centres undefined),126.2%
10,O=C(CCNS(=O)(=O)c1ccc2c(c1)CCCC2)NCc1ccoc1,1.514%
11,NC(=O)C1CCN(CC(=O)N(Cc2ccccc2)Cc2nccs2)CC1,113.3%
12,CCN(CC)C(=O)CN1CCCC1C(=O)N(C)C (centres undefined),1.193%
13,CCc1ccc(C(=O)O)cc1S(=O)(=O)N(C)c1cccc(C#N)c1,-20.44%
14,CN1C[C@@H](n2cnc(-c3ccccc3)c2-c2ncc[nH]2)C[C@H]1C(=O)O,-3.61%
15,CCOCC(=O)N1C[C@H]2CC[C@@H]1CN(C(=O)c1ccncc1)C2,-0.6982%
16,COCCN(Cc1ccc(F)cc1Cl)C(=O)c1cnn(C)c1C,-5.759%
17,Cc1noc(C)c1CCCNC(=O)Nc1ccc2c(c1)COC2,12.5%
18,Cc1noc(C)c1C(=O)NCC(O)c1ccc(F)cc1F (centres undefined),3.33%
19,CCN(Cc1ccncc1)C1CCCN(Cc2ccc(F)cc2Cl)C1 (centres undefined),-7.648%
20,OC1(CNCCSc2ccccn2)CNCCOC1 (centres undefined),-26.11%
21,O=C(NCc1cc[nH]n1)NCC(O)c1ccc(F)cc1F (centres undefined),2.33%
22,O=C(NCc1cccnc1)C1=NN(c2ccccc2)C(=O)CN1,-0.2289%
23,O=C(O)C(F)(F)F.c1cnc(N2CC[C@@H](OCC3CC3)[C@@H]2Cc2cccnc2)nc1,125.6%
24,CN(C)CC(=O)N1CC[C@H]2OCC[C@@]2(COCC2CC2)C1,-4.204%
25,O=C(C1CCCO1)N1CCC2(CC1)COCCN2CC1CC1 (centres undefined),91.17%
26,O=C(NC1CC1)N1CC[C@H](OCC2CC2)[C@@H]1Cc1cccnc1.O=C(O)C(F)(F)F,-2.258%

row,SMILES,Percent Effect
1,COc1ccc(S(=O)(=O)NC(=O)c2c(C)noc2C(C)C)cc1C,-2.008%
2,Cc1ccc(N2CCC3(CC2)CNC(=O)CO3)nn1.O=C(O)C(F)(F)F,10.91%
3,Cc1ccc(F)cc1-c1ccc(N)nc1,-13.87%
4,Cc1occc(=O)c1OCc1noc(C(=O)NC(C)C)n1,81.24%
5,Cc1ccc(S(=O)(=O)n2ccc(C(=O)NCC(F)(F)F)c2)cc1,31.33%
6,Cc1ncc(CN(C)CCO)c2cc(C(=O)c3ccc(Br)cc3)oc12.Cl,142.2%
7,Cc1cccc(CN2CCc3onc(Cn4cccc4)c3C2)n1.O=C(O)C(F)(F)F,93.67%
8,Cc1ccccc1N1CCCN(C(=O)c2cn(C)c3ccccc23)CC1,5.002%
9,COc1ccccc1Oc1ncccc1CNC(=O)C1COC(=O)N1 (centres undefined),98.82%
10,O=c1[nH]nc2c(N3CCCCCC3)nccn12,114.9%
11,Cc1cccc(C)c1OC1CCN(Cc2ccn(C)c(=O)c2)CC1,80.01%
12,Cc1ccc(CNC(=O)CN(C)CC2CCN(CCO)CC2)s1,-11.99%
13,COCc1ncc(CN(CCN(C)C)Cc2ccc(C)s2)cn1,-7.942%
14,Oc1nc(C2CCN(Cc3ccccn3)CC2)cc2ccccc12,103.3%
15,CCOC(=O)NC(CNC(=O)c1ccccn1)CC(C)C (centres undefined),-0.8901%
16,CCC1COCCN1C(=O)CNC(=O)c1ccsc1 (centres undefined),-5.336%
17,Cc1occc1C(=O)N1CCCC2(CCN(c3ccsc3)C2=O)C1 (centres undefined),-9.998%
18,N#Cc1ccnc(N2CCN(CC(O)c3c(F)cccc3F)CC2)c1 (centres undefined),-15.75%
19,CCCOc1ccc(CNc2cncc(-n3cccn3)n2)cc1,92.88%
20,COc1cc(N2CCC3(CCCN(C(=O)c4cccnc4)C3)C2)ncn1.O=C(O)C(F)(F)F (centres undefined),-28.04%
21,COc1ccc(C)cc1CSCCn1nc2ccccn2c1=O,4.389%
22,CCc1nnc(N2CCN(c3ccccc3)C(=O)C2)o1,1.843%
23,Nc1cc(CCC2CN(Cc3cccc(C(=O)O)c3)CCO2)ccn1 (centres undefined),106.3%
24,CN1CCC2(CCCN(c3nccc(C(F)(F)F)n3)C2)CC1.O=C(O)C(F)(F)F,-32.78%
25,Cn1cc(CC(CNC(=O)Nc2cccc(Cl)c2)C(N)=O)cn1 (centres undefined),3.636%
26,Cc1ccc(C(=O)N2CCCC(Cn3cc(C(C)(C)N)nn3)C2)s1 (centres undefined),-58.84%
